# Source: PubChem BioAssay
# Activity calls are given as the source filed them.
# Target: Luciferin 4-monooxygenase (Photinus pyralis) (UniProt P08659)
# Assay: firefly luciferase enzyme inhibitors, primary screen, biochemical, luminescence, purified enzyme, 2006 set (AID 1141);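 further: cell-free assay with purified firefly luciferase at 100 ng per well in PBS; test concentration not given here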
# Conditions: SteadyGlo luminescence, 30 min, higher = more signal, called active from +8 up or from −8 down
# Luciferin 4-monooxygenase (Photinus pyralis), sequence (P08659 whole entry, looked up): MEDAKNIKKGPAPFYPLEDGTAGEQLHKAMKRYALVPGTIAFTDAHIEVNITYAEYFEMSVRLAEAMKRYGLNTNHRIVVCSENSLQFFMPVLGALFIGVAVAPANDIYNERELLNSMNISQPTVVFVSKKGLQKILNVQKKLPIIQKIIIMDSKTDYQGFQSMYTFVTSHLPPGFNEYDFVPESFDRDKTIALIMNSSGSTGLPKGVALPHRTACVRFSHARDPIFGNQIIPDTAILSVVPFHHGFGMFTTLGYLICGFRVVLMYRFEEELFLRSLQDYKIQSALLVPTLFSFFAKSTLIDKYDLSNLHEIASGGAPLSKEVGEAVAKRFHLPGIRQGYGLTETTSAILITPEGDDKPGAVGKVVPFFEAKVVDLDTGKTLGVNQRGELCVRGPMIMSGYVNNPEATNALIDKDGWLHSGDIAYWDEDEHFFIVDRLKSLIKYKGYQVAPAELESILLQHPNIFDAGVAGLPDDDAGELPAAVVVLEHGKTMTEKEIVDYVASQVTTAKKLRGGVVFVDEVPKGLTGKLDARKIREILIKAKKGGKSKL
row,SMILES,z-score
1,CCCC[C@@H](O)C1=C(COC)C[C@H]2C(=O)N(C)C(=O)[C@H]2[C@H]1CO,0.0646 (inactive)
2,COC(=O)C(CC#Cc1ccc2c(c1)[C@]1(C(=O)N2)[C@H](c2ccc(O)cc2)N2[C@H](c3ccccc3)[C@H](c3ccccc3)OC(=O)[C@H]2[C@@H]1C(=O)NC[C@H](O)c1ccccc1)C(=O)OC,0.314 (inactive)
3,COC(=O)C1=CC(CCCO)=CC(c2ccc(CN3CCCC3)cc2)N(Cc2cccc(OC(F)(F)F)c2)C=C1C(=O)OC (centres undefined),-3.06 (inactive)
4,NC(=O)NCC#Cc1ccc2c(c1)[C@]1(C(=O)N2)[C@H](c2ccccc2OCCO)N2[C@H](c3ccccc3)[C@H](c3ccccc3)OC(=O)[C@H]2[C@@H]1C(=O)O,-0.521 (inactive)
5,COC(=O)[C@@H]1N=C(c2ccc(OCCCO)cc2)O[C@@H]1c1ccccc1,-13.4 (active)
6,C=CCC(OC(C)=O)[C@@H]1[C@@H](N(Cc2cccc3ccccc23)C(=O)Cc2ccc(OC)cc2)c2cc(OCCCO)ccc2N1C(=O)c1ccc(-c2ccccc2)cc1 (some centres undefined),0.828 (inactive)
7,CC(C)[Si]1(C(C)C)OCc2cc(-c3ccc(-c4ccc(Cl)c(Cl)c4)o3)nc(-c3ccccc3)c21,-1.07 (inactive)

# Tested on: Wnt5a (protein binding on small-molecule microarray)
# Assay: Wnt5a binders on small-molecule microarray, primary screen, biophysical, 635/667 nm fluorescence (AID 1142);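 further: fluorescence read at 667 nm with signal to noise per printed feature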
# Conditions: 635 nm fluorescence, higher = more signal
row,SMILES,composite z-score
1,C=CC[C@H](OC(=O)Nc1ccc(SC)cc1)c1ccc(O)c2ccccc12,0.336
2,O=C1O[C@@H](c2ccccc2)[C@@H](c2ccccc2)N2[C@@H](c3ccc(OCCO)cc3)[C@]3(C(=O)Nc4ccc(C#CC5=CCCCC5)cc43)[C@@H](C(=O)NC[C@H](O)c3ccccc3)[C@H]12,0.771
3,O=C1O[C@H](c2ccccc2)[C@H](c2ccccc2)N2[C@H]1[C@@H](C(=O)O)[C@]1(C(=O)Nc3ccc(C#CCCO)cc31)[C@H]2c1ccccc1OCCO,0.248
4,CC(C)c1ccc(NN2C(C(O)c3ccc(C#N)cc3)C=CC3C(=O)N(c4ccccc4)C(=O)C32)cc1 (centres undefined),0.248
5,C[N+](C)(C)CCCC[C@@H]1NC(=O)[C@@H]2C[C@H](C(=O)NCCCCCCN)[C@H](c3cccc(OCCO)c3)N2C1=O,0.397
6,CC(C)[Si]1(C(C)C)OCc2cc(C3CC3)nc(-c3ccc(Oc4ccccc4)cc3)c21,-0.223
7,COCCOC(=O)N1C(=O)[C@@]2(c3cc(C#CC4(O)CCCCCC4)ccc31)[C@H](c1ccc(O)cc1)N1[C@H](c3ccccc3)[C@H](c3ccccc3)OC(=O)[C@H]1[C@@H]2C(=O)N1CCN(c2ncccn2)CC1,0.623
8,COC(=O)c1c(CC[C@@H](CO)NC(=O)N[C@@H](C)Cn2cc(-c3ccccn3)nn2)oc(C(C)=O)c1C(=O)OC,0.182
9,CCOC(=O)[C@@H]1CCCCN1C(=O)C(=O)OC,0.214
10,CN(C)c1ccc(C(O)C2C=CC3C(=O)NC(=O)C3N2Nc2ccccn2)cc1 (centres undefined),0.0094
11,CC#CCO[Si](C#Cc1ccccc1)(C(C)C)C(C)C,-0.254
12,CC(=O)N1CC2(CC2)CC1c1ccccc1 (centres undefined),0.898
13,COCCOC(=O)N1C(=O)[C@@]2(c3cc(C#CCC(C(=O)OC)C(=O)OC)ccc31)[C@H](c1ccc(OCCO)cc1)N1[C@H](c3ccccc3)[C@H](c3ccccc3)OC(=O)[C@H]1[C@@H]2C(=O)N1CCc2cc(OC)c(OC)cc2C1,0.575
14,C=CCC(OC(C)=O)[C@@H]1[C@@H](N(Cc2cccc3ccccc23)C(=O)Cc2ccc(F)cc2)c2cc(OCCCO)ccc2N1C(=O)c1ccc2ccccc2c1 (some centres undefined),0.107
15,CN1C2C=C(CCCO)C(C3C(=O)N(C(N)=O)C(=O)C32)C1C1CC1 (centres undefined),-0.173
16,CCCN1C(=O)[C@]2(Cc3ccccc31)N=C(c1ccc(OCCCO)cc1)O[C@@H]2c1ccccc1,0.489
17,NCCCCCNC(=O)[C@@H]1C[C@@H]2C(=O)N[C@@H](CCCCN)C(=O)N2[C@@H]1c1ccc(O)cc1,-0.0113
18,Cc1ccc(C(C)CC(O)C2C=CC3C(=O)N(c4ccccc4)C(=O)C3N2Nc2ccccc2)o1 (centres undefined),0.158
19,CCCNC(=O)[C@@H]1c2ccccc2C(=O)N(Cc2ccc(OC(F)(F)F)cc2)[C@H]1c1ccc(CO)cc1,0.474
20,CC(C)C(CO)N1C(=O)[C@@H]2[C@H]3C(=O)OCC=C[C@H]3OC23C=CCN(c2ccc(Cl)cc2)C(=O)[C@@H]13 (some centres undefined),-0.0632
21,CC(C)c1ccc(NN2C(C(O)c3ccc(F)cc3)C=CC3C(=O)N(c4ccccc4)C(=O)C32)cc1 (centres undefined),0.306
22,OCCCC1=CC(c2ccc(CN3CCCC3)cc2)N(Cc2cc3c(cc2Br)OCO3)CC1 (centres undefined),0.268
